Rows were chosen to be rich in hits. Some 12% of all compounds tested hit in one or more screens of this group.
HP1b chromo inh: HTS for Inhibitors of HP1-beta Chromodomain Interactions with Methylated Histone Tails. Potency, µM (series often up to 114 µM), usual class: inhibitors. hit rate 0.56% among 390,000. AlphaScreen HP1-beta / biotin-H3K9me3 peptide binding; further: nearly all actives have a fitted effect of over 70% in size
Target sequence (P83916 whole entry, looked up): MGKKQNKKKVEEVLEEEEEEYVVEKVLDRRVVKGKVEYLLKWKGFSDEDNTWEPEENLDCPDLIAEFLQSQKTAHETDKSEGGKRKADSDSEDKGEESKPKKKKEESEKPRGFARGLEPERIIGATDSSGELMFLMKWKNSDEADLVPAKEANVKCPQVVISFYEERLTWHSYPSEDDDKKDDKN
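HP1-beta protein (50 nM final) preincubated 30 min at room temperature with biotinylated H3(1-18)K9me3 peptide (50 nM) in PBS pH 7.4, 0.01% Tween-20, then compound added for 30 min. AlphaScreen streptavidin donor/nickel chelate acceptor beads (10 ug/mL final), 30 min dark, luminescence read.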
BAZ2B inh: qHTS Assay for Inhibitors of BAZ2B; Bromodomain adjacent to zinc finger domain protein 2B (Homo sapiens), Q9UIF8; AlphaScreen BAZ2B-H3K14Ac peptide displacement; Potency, µM (series often up to 114 µM), hits mostly inhibitors; hit rate 4.4% among 360,000; AID 504333, 2011; further: nearly all actives have a fitted effect of over 60% in size
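AlphaScreen luminescence quantifies BAZ2B engagement of H3K14Ac peptide; the protein and biotinylated peptide are both at 50 nM final, buffer PBS pH 7.4 with 0.01% Tween-20, all steps at room temperature.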
Sfp PPTase inh: qHTS Assay for Inhibitors of Bacillus subtilis Sfp phosphopantetheinyl transferase (PPTase); AID 1490, 2009; 4'-phosphopantetheinyl transferase ffp (Bacillus subtilis), Q9F4F7; Biochemical Sfp PPTase activity, qHTS; Potency, µM, hits mostly inhibitors; hit rate 3.5% among 310,000;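 further: the enzyme is Sfp with the accession as filed and its product quenches rhodamine fluorescence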
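After 15 min at room temperature with compound, 15 nM Sfp received 5 uM rhodamine-CoA plus 12.5 uM BHQ-2-ybbR (50 mM Hepes pH 7.6, 10 mM MgCl2). Rate came from the fluorescence difference over 30 min, ex 525/em 598 nm.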
L3MBTL1 inh: qHTS Assay for the Inhibitors of L3MBTL1; AlphaScreen L3MBTL1–H3K9me1 peptide binding; Potency, µM (highest dose often 57.1 µM), actives largely listed as inhibitors; hit rate 0.66% among 230,000; AID 485360, 2010; further: nearly all actives have a fitted effect of over 60% in size
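AlphaScreen assay: L3MBTL1 (50 nM final) was preincubated 30 min at room temperature with biotinylated H3(1-15)K9me1 peptide (75 nM final), then 30 min with library compounds; streptavidin donor and nickel chelate acceptor beads (10 ug/mL final) added, 30 min dark.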
G9a inh: qHTS Assay for Inhibitors of Histone Lysine Methyltransferase G9a | Potency, µM (titrated, usually from 102 µM), hits mostly inhibitors | AID 504332, 2011 | G9a H3K9 monomethylation, AlphaScreen, 2 h | Histone-lysine N-methyltransferase EHMT2 (Homo sapiens), Q96KQ7 | hit rate 8.8% among 350,000; further: nearly all actives have a fitted effect of over 75% in size
Target sequence (Q96KQ7 913-1193 limits assumed): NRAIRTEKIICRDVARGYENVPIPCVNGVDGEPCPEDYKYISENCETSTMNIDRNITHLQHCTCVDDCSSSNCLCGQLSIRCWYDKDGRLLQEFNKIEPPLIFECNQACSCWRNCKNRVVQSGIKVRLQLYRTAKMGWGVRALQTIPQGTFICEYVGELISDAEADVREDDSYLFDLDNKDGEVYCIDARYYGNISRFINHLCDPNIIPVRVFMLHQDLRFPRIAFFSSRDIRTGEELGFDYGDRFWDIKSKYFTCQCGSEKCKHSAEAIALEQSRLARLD
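Using a bead-based AlphaScreen, monomethylated H3K9 product from 2 h room-temperature reactions (G9a 20 nM, peptide 500 nM, SAM 20 uM) was detected with 0.5 ug/mL rabbit anti-H3K9me1 antibody.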
JMJD2A Tudor: qHTS Assay for Inhibitors of JMJD2A-Tudor Domain; hit rate 4.4% among 390,000; AlphaScreen JMJD2A-Tudor / H3K4me3 peptide binding; Lysine-specific demethylase 4A (Homo sapiens), O75164; Potency, µM (titrated, usually from 114 µM), hits mostly inhibitors; AID 504339, 2011; further: nearly all actives have a fitted effect of over 50% in size
A number is an active result; i = inactive; ? = inconclusive; nt = not tested or not shown; ! = a repeat was not active; [ ] = dose if it differs, or a comment. The call rests on the fitted dose curve; in most records, active means well fitted curve in the direction sought with a large enough effect; inconclusive means small, poorly fitted or top-dose-only effect, or another doubt; inactive means no such curve, though single readings can be large; an effect the other way counts as inactive or inconclusive.

SMILES | HP1b chromo inh | BAZ2B inh | Sfp PPTase inh | L3MBTL1 inh | G9a inh | JMJD2A Tudor
C/C(=N\Nc1cccc2ccccc12)c1c(O)n(Cc2ccccc2)c(=O)[nH]c1=O | ? | ? | ? | i | 1.6µM | 79µM
Nc1cccc(N=Cc2c(O)n(Cc3ccc(F)cc3)c(=O)[nH]c2=O)c1 | i | i | i | i[11.4 µM] | 13µM | i
COc1ccc2c(c1)CC1(CN2C)C(=O)NC(=O)N(CCc2ccccc2)C1=O (centres undefined) | i | ? | i | i | 11µM | i
Cn1c(O)c(C=NCCN2CCOCC2)c(=O)n(C)c1=S | i | ? | i | nt | 32µM | i
CCN(CC)CCNC(=O)c1c(O)c2ccccc2n(Cc2ccccc2)c1=O | i | i | i | i | ? | 79µM
Cc1ccc(S(=O)(=O)N2CN3CCN(C3)C2)cc1 | i | i | i | i | i | i
COc1cccc(N2C(=O)NC(=O)/C(=C/c3ccc4c(c3)Cc3ccccc3-4)C2=O)c1 | i | 45µM | 56µM | nt | 7.1µM | 56µM
CCCN(CCC)C1CCc2ccc(O)cc2C1 (centres undefined) | i | i | i | i | i[12.7 µM] | i
CCOc1cccc(N2C(=O)/C(=C/c3ccco3)C(=O)NC2=S)c1 | 20µM | 32µM | 35µM | i | 14µM | 22µM
Cc1nnc(N2CCC(C(=O)NCc3ccc(N(C)C)cc3)CC2)c2nn(-c3ccccc3)c(C)c12 | i | ? | nt | nt | i | ?
CC(C)C[C@H]1C(=O)N2CCC[C@@H]2[C@]2(O)O[C@](NC(=O)[C@@H]3C=C4c5cccc6[nH]c(Br)c(c56)C[C@H]4N(C)C3)(C(C)C)C(=O)N12 | nt | nt | i | nt | nt | nt
COc1cc(C2c3cc4c(cc3C(O)C3COC(=O)C23)OCO4)cc(OC)c1O (centres undefined) | nt | nt | i | nt | i[2.33 µM] | nt
Cc1ccccc1-c1cncnc1NCCc1cnc[nH]1 | nt | nt | i | nt | nt | nt
CCC1(C)CC(C(N)=S)CCO1 (centres undefined) | ? | ? | 4.5µM | i | i[12.7 µM] | 56µM
CC(C)C[C@H]1CNC(=S)N1CC1CCN(CC2CCC(C(C)(C)C)CC2)CC1 (some centres undefined) | i | nt | nt | nt | nt | i
C=CCn1c(O)c(/C=N/NC(=O)CCCC)c(=O)[nH]c1=S | i | ? | i | nt | i | 79µM
COc1ccc(/C=C2/C(=O)NC(=O)N(c3ccccc3)C2=O)cc1CN1C(=O)c2ccccc2C1=O | i | ? | 50µM | nt | i | i
C=CCN1C(=O)NC(=O)/C(=C\c2ccc(-c3ccccc3[N+](=O)[O-])o2)C1=O | i | 79µM | 25µM | i | 22µM | ?
Clc1ccc(OCCCN2CCCC2)cc1Cl | ? | ? | i | i | 10µM | 4µM
Cc1cccc(N2CCN(C(=O)CCCCn3c(=O)[nH]c4ccsc4c3=O)CC2)c1C | i | ? | nt | nt | i | i
COc1ccc(OC)c(-n2c(O)c(/C=C3\C(C)=Nc4ccccc43)c(=O)[nH]c2=O)c1 | i | i | i | nt | 50µM | i
NS(=O)(=O)c1nc[nH]c1[N+](=O)[O-] | i | nt | nt | nt | nt | 20µM
COc1ccc(CCNCC2CCCO2)cc1 (centres undefined) | ? | ? | i | i | nt | 28µM
O=C(O)CNC(=O)C(CS)Cc1ccccc1 (centres undefined) | i | i | 0.79µM | i | i | i
O=[N+]([O-])c1ccc(O[C@@H]2O[C@H](CO)[C@@H](O)[C@H](O)[C@H]2F)c([N+](=O)[O-])c1 | nt | nt | nt | nt | 24µM! | nt
SMILES | HP1b chromo inh | BAZ2B inh | Sfp PPTase inh | L3MBTL1 inh | G9a inh | JMJD2A Tudor
O=CC1=C(N2CCOCC2)/C(=C\c2ccccc2)CC1 | i | i | i | nt | 40µM | i
COC(=O)C1=Nc2ccccc2/C1=C\c1c(O)n(-c2ccc(OC)cc2)c(=O)[nH]c1=O | i | 79µM | 50µM | i | i[12.7 µM] | ?
COc1ccc(/C=C2/C(=O)N(Cc3ccco3)C(=O)N(C(C)C)C2=O)cc1 | i | i | i | ? | ? | i
On1ccccc1=S | ? | i | nt | i | 1.1µM | 3.5µM
CCC(=O)CCCCC[C@@H]1NC(=O)[C@H]2CCCCN2C(=O)[C@H]([C@@H](C)CC)NC(=O)[C@H](Cc2cn(OC)c3ccccc23)NC1=O | nt | nt | i | nt | nt | nt
COc1ccccc1N1CCN(C(=O)c2cc3c(-c4ccccc4F)nn(C)c3s2)CC1 | i | nt | nt | nt | ? | i
Cc1ccc2c(c1)CC1(CN2C)C(=O)NC(=O)N(c2cc(C)ccc2C)C1=O (centres undefined) | i | i | i | i | 5.6µM | i
Nn1c(Cc2cccc3ccccc23)n[nH]c1=S | ? | i | 7.1µM | i | 3.5µM | 10µM
CCCCCn1c(N)c(C(=O)NCCN2CCOCC2)c2nc3ccccc3nc21 | i | i | i | i | i | i
Cc1o[nH]c(=O)c1C[C@@H](N)C(=O)O | i | nt | 79µM! | nt | nt | ?
CCC(Oc1ccc(Cl)cc1)C(=O)OC1CC2CCC(C1)N2C (centres undefined) | nt | nt | i | nt | i | nt
COc1ccc(-n2cnc3cc(C(=O)N4CCC5(CC4)OCCO5)ccc32)cc1 | i | i | i | nt | i | i
C[N+]12CCC(CC1)C(C#N)(N1CCOCC1)C2 (centres undefined) | i | i | i | i | 50µM | ?
COc1ccc(CNCCc2ccc3c(c2)OCO3)cc1Br | i | 50µM | ? | nt | 5µM | 18µM
O=P1(Oc2ccccc2)CC=CC(COCc2ccccc2)O1 (centres undefined) | i | nt | i | nt | nt | i
C[C@H](N)[C@@H](O)c1ccccc1 | nt | nt | i | nt | i[21.5 µM] | nt
CN(C)c1ccc(C(O)P(=O)(OC2CCCCC2)OC2CCCCC2)cc1 (centres undefined) | i | 45µM | i | ? | i | ?
Cc1o[nH]c(=O)c1CC(N)C(=O)O (centres undefined) | nt | nt | nt | nt | 21µM! | nt
S=C(c1ccc(Cl)cc1)N1CCOCC1 | i | i | 40µM | i | 11µM | i
CC(=O)CC(c1ccccc1)c1c(O)c2ccc(O)cc2oc1=O (centres undefined) | nt | nt | i | nt | nt | nt
CC1(C)C(C(Cl)Cl)C2(Cl)C(Cl)C(Cl)C1(Cl)C2(Cl)Cl (centres undefined) | nt | nt | i | nt | nt | nt
COc1cc2[nH]c(=O)n(-c3ccccc3)c(=O)c2cc1OC | i | i | i | nt | i | i
COc1ccc(C(=O)NCCn2cc(SC(C)c3ccccc3)c3ccccc32)cc1OC (centres undefined) | i | ? | nt | nt | i | i

Compound activity (PubChem BioAssay)
